Reference: publication PMC7862700, “An all-to-all approach to the identification of sequence-specific readers for epigenetic DNA modifications on cytosine”

Experiments:
Assay in all cases: DAPPL (digital affinity profiling via proximity ligation, sequencing); 10 mM Tris-HCl pH 7.5, 50 mM NaCl, 1 mM DTT, 4% glycerol, room temperature, 30 min; GST-TFs on glutathione beads, 16-mer random dsDNA library, 0.1% formaldehyde crosslink after washing; high values mean tight binding
Settings in all cases: protein: recombinant; tags: N-terminal GST; dsDNA, one strand shown
FLI1 = molecular target: T1, FLI1 (Homo sapiens, UniProt Q01543 1-452)
T1 sequence: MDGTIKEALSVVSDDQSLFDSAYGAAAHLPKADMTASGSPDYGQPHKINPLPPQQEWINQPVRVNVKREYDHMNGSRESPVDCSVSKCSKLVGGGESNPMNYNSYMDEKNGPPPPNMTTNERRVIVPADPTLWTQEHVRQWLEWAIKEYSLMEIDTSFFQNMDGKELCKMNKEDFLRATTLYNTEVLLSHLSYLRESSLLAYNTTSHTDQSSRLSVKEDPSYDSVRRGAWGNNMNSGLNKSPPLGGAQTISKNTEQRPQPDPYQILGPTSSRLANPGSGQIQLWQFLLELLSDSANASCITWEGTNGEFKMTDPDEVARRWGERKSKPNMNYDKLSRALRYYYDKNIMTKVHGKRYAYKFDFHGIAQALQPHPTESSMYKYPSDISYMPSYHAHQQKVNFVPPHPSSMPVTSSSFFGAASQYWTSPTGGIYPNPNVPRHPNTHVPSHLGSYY
Summary of the method: (§1)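 After expression in yeast as GST fusions, human transcription factors were bound to glutathione beads, DNA-barcoded and mixed with a tag-only sample. The pools were incubated with 200 nmole of a 16-mer random double-stranded DNA library in Tris/NaCl/DTT/glycerol buffer (30 min, room temperature), washed and crosslinked with 0.1% formaldehyde. Proximity ligation with BsaI/T4 ligase ran for 1 h at 37 °C, before PCR amplification and sequencing on an Illumina NextSeq500. Binding signal is a hexamer's read frequency for a factor divided by its frequency for the tag-only sample.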

ELK1 = molecular target: T2, ELK1 (Homo sapiens, UniProt P19419 1-428)
T2 sequence: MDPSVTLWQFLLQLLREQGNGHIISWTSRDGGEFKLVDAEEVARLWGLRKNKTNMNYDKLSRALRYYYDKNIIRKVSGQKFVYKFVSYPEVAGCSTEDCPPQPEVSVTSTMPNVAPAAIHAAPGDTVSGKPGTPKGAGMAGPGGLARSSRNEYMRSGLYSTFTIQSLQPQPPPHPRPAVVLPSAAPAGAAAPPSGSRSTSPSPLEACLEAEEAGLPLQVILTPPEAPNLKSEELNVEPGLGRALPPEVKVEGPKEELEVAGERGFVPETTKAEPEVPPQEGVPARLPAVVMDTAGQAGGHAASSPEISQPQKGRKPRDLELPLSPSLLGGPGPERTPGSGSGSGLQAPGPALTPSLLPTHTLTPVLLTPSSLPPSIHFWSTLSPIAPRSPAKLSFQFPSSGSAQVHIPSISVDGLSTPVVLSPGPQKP
Summary of the method: as §1

GABPA = molecular target: T3, GABPA (Homo sapiens, UniProt Q06546 1-454)
T3 sequence: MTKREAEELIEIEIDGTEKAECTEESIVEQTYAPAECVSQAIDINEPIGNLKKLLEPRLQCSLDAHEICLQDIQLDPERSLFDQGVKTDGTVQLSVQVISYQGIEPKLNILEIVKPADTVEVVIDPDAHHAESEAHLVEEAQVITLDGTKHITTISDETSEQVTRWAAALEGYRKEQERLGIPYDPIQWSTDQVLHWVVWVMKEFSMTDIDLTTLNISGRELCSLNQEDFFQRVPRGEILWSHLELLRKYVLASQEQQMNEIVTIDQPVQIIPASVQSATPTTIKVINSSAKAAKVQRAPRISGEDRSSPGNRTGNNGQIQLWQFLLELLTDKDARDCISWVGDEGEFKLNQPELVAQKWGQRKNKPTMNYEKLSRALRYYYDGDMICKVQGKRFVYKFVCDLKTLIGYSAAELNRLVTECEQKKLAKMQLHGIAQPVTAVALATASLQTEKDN
Summary of the method: as §1

ERG = molecular target: T4, ERG (Homo sapiens, UniProt P11308 1-479)
T4 sequence: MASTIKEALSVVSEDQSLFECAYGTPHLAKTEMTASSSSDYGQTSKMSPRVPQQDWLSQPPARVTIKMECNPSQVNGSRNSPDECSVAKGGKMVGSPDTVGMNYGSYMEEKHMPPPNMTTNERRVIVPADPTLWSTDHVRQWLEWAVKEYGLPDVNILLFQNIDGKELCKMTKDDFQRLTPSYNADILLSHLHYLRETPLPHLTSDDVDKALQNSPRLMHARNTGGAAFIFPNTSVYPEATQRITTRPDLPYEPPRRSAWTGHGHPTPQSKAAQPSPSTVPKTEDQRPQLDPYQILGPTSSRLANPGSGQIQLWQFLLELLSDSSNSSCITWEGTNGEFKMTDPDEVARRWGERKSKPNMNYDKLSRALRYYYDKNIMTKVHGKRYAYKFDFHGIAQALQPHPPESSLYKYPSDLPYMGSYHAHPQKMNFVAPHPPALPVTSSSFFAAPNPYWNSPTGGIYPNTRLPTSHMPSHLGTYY
Summary of the method: as §1

ELF1 = ELF1 (Homo sapiens, UniProt P32519 1-619)
Chain of ELF1 (P32519 whole entry): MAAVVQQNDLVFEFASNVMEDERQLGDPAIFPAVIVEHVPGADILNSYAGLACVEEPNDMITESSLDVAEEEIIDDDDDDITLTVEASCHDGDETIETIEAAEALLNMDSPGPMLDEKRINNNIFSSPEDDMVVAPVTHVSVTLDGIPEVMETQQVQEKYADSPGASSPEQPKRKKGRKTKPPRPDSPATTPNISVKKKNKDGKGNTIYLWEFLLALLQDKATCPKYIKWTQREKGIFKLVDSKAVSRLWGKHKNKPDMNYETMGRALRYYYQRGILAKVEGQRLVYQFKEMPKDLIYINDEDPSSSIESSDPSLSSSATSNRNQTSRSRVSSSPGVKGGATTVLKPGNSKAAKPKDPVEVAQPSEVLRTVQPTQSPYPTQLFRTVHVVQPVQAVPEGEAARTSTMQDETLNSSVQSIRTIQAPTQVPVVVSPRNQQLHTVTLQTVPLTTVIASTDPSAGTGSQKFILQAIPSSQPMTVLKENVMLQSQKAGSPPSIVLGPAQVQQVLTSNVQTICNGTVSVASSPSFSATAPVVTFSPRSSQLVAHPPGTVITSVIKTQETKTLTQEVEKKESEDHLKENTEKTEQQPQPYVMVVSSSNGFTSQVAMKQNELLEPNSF
Summary of the method: as §1

EHF = molecular target: T5, EHF (Homo sapiens, UniProt Q9NZC4 1-300)
T5 sequence: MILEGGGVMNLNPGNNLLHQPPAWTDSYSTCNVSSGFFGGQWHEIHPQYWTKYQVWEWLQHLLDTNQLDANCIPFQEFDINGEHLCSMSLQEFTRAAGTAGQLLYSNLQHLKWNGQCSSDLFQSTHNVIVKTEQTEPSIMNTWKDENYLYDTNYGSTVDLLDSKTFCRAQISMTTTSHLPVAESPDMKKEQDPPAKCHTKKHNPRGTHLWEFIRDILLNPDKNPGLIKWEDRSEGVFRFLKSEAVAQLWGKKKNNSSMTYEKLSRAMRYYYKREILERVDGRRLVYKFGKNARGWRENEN
Summary of the method: as §1

SPI1 = SPI1 (Homo sapiens, UniProt P17947 1-270)
Summary of the method: as §1

SPIB = SPIB (Homo sapiens, UniProt Q01892 1-262)
Chain of SPIB (Q01892 whole entry): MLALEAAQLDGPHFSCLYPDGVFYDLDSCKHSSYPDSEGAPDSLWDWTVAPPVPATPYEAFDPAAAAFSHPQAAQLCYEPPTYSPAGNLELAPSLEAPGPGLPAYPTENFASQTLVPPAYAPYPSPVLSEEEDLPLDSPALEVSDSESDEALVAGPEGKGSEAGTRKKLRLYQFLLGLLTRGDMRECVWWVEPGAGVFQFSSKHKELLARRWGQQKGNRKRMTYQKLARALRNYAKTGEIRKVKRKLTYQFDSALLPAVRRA
Summary of the method: as §1

ELK3 = molecular target: T6, ELK3 (Homo sapiens, UniProt P41970 1-407)
T6 sequence: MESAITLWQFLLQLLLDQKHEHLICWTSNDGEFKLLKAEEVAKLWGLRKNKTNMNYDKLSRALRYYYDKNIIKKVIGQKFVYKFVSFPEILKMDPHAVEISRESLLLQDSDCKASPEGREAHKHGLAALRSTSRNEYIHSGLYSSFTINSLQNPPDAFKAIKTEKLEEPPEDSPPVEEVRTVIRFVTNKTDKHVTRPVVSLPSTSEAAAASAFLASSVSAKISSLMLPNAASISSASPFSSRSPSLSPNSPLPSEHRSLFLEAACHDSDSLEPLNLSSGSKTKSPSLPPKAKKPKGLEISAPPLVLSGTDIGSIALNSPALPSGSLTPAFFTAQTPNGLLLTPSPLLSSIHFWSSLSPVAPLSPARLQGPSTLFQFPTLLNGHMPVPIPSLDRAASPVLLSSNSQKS
Summary of the method: as §1

FEV = molecular target: T7, FEV (Homo sapiens, UniProt Q99581 1-238)
T7 sequence: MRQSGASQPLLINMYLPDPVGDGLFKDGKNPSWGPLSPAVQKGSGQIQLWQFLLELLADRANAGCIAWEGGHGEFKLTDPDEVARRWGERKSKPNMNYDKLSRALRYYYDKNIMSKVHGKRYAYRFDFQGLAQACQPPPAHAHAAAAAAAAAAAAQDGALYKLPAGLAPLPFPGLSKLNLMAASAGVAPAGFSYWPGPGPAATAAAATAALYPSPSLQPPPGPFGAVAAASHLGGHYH
Summary of the method: as §1

ETV5 = ETV5 (Homo sapiens, UniProt P41161 1-510)
Chain of ETV5 (P41161 whole entry): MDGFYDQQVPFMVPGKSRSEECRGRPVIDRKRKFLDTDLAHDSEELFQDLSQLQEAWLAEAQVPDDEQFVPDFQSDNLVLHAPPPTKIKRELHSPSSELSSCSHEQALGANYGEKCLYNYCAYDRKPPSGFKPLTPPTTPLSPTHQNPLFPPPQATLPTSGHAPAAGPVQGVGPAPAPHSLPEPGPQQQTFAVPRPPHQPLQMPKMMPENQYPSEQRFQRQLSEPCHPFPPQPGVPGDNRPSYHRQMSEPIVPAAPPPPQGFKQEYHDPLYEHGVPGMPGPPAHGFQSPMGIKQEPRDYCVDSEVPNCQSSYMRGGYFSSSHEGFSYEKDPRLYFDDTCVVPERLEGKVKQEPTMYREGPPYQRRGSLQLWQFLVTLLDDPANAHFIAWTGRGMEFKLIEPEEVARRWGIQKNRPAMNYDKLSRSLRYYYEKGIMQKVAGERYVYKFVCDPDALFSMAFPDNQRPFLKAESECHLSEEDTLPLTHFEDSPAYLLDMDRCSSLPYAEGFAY
Summary of the method: as §1

SPIC = molecular target: T8, SPIC (Homo sapiens, UniProt Q8N5J4 1-248)
T8 sequence: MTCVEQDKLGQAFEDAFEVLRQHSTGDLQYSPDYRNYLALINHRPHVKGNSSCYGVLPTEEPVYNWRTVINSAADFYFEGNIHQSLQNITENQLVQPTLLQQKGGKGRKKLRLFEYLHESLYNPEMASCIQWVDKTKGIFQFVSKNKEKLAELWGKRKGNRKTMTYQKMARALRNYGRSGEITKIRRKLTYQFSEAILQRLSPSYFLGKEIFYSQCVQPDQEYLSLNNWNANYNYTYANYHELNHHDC
Summary of the method: as §1

ELF4 = ELF4 (Homo sapiens, UniProt Q99607 1-663)
Chain of ELF4 (Q99607 whole entry): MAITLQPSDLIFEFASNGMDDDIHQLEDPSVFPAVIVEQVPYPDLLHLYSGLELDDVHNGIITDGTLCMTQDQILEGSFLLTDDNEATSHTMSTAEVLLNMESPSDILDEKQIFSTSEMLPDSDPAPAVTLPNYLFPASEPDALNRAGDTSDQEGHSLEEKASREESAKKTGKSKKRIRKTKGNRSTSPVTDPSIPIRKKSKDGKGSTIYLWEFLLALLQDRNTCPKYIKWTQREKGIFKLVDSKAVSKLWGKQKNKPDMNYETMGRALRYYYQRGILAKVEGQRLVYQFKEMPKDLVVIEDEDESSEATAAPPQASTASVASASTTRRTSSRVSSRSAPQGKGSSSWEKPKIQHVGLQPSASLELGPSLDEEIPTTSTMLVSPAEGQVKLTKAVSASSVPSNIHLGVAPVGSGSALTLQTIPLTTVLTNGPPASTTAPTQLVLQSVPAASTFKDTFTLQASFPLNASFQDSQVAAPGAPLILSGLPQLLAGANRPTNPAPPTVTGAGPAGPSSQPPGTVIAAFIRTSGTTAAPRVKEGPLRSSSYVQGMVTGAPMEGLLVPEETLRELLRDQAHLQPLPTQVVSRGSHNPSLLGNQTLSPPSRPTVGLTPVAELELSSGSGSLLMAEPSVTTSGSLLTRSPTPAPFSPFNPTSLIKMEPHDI
Summary of the method: as §1

ELK4 = molecular target: T9, ELK4 (Homo sapiens, UniProt P28324-2 1-405)
T9 sequence: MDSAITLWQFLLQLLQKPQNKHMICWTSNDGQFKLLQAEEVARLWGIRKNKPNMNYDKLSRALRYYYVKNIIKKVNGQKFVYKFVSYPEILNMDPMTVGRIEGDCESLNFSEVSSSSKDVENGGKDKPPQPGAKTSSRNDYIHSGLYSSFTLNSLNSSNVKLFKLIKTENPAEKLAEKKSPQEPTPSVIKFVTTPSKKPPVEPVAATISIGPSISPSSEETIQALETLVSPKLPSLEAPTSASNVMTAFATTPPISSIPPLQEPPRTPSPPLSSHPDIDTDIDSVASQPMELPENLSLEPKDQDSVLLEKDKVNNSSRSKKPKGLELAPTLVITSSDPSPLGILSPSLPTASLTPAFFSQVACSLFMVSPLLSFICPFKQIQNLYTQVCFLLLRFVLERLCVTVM
Summary of the method: as §1

ETV2 = molecular target: T10, ETV2 (Homo sapiens, UniProt O00321 1-342)
T10 sequence: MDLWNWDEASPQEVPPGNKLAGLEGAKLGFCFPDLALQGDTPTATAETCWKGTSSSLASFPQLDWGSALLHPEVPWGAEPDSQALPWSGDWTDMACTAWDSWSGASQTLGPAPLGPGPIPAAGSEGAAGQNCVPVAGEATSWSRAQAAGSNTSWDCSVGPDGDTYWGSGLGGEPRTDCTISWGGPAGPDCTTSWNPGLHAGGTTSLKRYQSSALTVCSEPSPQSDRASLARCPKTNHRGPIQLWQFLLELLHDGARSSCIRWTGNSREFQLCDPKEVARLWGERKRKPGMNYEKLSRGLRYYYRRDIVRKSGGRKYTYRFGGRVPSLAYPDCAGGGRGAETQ
Summary of the method: as §1

ELF3 = molecular target: T11, ELF3 (Homo sapiens, UniProt P78545 1-371)
T11 sequence: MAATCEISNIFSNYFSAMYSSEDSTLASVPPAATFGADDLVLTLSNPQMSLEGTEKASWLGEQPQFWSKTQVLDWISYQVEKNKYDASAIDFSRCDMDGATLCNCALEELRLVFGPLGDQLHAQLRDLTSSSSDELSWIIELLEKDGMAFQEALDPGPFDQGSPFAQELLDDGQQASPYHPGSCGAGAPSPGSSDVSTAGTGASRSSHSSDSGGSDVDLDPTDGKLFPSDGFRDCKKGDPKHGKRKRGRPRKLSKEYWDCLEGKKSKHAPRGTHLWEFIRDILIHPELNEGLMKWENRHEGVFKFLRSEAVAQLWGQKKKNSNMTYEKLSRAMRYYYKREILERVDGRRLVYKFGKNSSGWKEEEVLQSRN
Summary of the method: as §1

ETV1 = ETV1 (Homo sapiens, UniProt P50549 1-477)
Chain of ETV1 (P50549 whole entry): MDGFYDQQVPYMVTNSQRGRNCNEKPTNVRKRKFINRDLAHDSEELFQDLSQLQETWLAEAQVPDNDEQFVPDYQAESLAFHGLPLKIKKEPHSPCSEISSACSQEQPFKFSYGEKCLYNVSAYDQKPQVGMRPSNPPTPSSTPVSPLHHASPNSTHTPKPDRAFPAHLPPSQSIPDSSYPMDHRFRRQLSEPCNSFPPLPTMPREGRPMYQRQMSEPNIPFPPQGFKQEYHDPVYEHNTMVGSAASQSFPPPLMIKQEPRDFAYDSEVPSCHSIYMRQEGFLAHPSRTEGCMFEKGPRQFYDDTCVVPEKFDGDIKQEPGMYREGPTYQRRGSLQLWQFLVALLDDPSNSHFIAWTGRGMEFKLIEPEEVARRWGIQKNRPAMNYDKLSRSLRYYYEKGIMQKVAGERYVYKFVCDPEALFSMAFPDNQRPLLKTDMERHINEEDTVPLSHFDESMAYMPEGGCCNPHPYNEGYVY
Summary of the method: as §1

Sequence | binding signal (FLI1) | binding signal (ELK1) | binding signal (GABPA) | binding signal (ERG) | binding signal (ELF1) | binding signal (EHF) | binding signal (SPI1) | binding signal (SPIB) | binding signal (ELK3) | binding signal (FEV) | binding signal (ETV5) | binding signal (SPIC) | binding signal (ELF4) | binding signal (ELK4) | binding signal (ETV2) | binding signal (ELF3) | binding signal (ETV1)
CACCCC | 1.2 fold enrichment (6-mer frequency, TF over GST control) | 1.3 fold enrichment (6-mer frequency, TF over GST control) | 1.35 fold enrichment (6-mer frequency, TF over GST control) | 1.22 fold enrichment (6-mer frequency, TF over GST control) | 1.28 fold enrichment (6-mer frequency, TF over GST control) | 1.19 fold enrichment (6-mer frequency, TF over GST control) | 1.24 fold enrichment (6-mer frequency, TF over GST control) | 1.32 fold enrichment (6-mer frequency, TF over GST control) | 1.31 fold enrichment (6-mer frequency, TF over GST control) | 1.22 fold enrichment (6-mer frequency, TF over GST control) | 1.18 fold enrichment (6-mer frequency, TF over GST control) | 1.41 fold enrichment (6-mer frequency, TF over GST control) | 1.18 fold enrichment (6-mer frequency, TF over GST control) | 1.47 fold enrichment (6-mer frequency, TF over GST control) | 1.13 fold enrichment (6-mer frequency, TF over GST control) | 1.11 fold enrichment (6-mer frequency, TF over GST control) | 1.28 fold enrichment (6-mer frequency, TF over GST control)
ATACGG | 1.19 fold enrichment (6-mer frequency, TF over GST control) | 1.16 fold enrichment (6-mer frequency, TF over GST control) | 1.17 fold enrichment (6-mer frequency, TF over GST control) | 1.23 fold enrichment (6-mer frequency, TF over GST control) | 1.19 fold enrichment (6-mer frequency, TF over GST control) | 1.2 fold enrichment (6-mer frequency, TF over GST control) | 1.31 fold enrichment (6-mer frequency, TF over GST control) | 1.23 fold enrichment (6-mer frequency, TF over GST control) | 1.23 fold enrichment (6-mer frequency, TF over GST control) | 1.16 fold enrichment (6-mer frequency, TF over GST control) | 1.25 fold enrichment (6-mer frequency, TF over GST control) | 1.2 fold enrichment (6-mer frequency, TF over GST control) | 1.2 fold enrichment (6-mer frequency, TF over GST control) | 1.03 fold enrichment (6-mer frequency, TF over GST control) | 1.22 fold enrichment (6-mer frequency, TF over GST control) | 1.25 fold enrichment (6-mer frequency, TF over GST control) | 1.21 fold enrichment (6-mer frequency, TF over GST control)
